Values joined by “and” are separate entries in the source; they are usually repeats but may differ in a detail not shown here. Equal values may be shown once. The panel holds about 79,000 compounds, 15% with a hit somewhere; the sample as a whole holds those more often. A structure can be active in one record and inactive in another. Active and inactive are the calls of the source. Cut-off read from the data, not from the text of the source: active = growth inhibition above about 70%; inactive = the rest.
Key:
[1] = NCI Yeast Anticancer Drug Screen. Data for the rad52 strain (AID 147);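 note: 0% = growth of vehicle-treated control cultures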; settings: S. cerevisiae rad52 mutant growth inhibition, stronger effect = higher value
How it was run: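 Screen used a yeast mutant impaired in DNA repair. After compound exposure, growth was measured. Values reflect inhibition compared with vehicle-treated cells.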

[2] = NCI Yeast Anticancer Drug Screen. Data for the wt1 strain (AID 149);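 note: 0% = growth of vehicle-treated wt1 cultures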; settings: S. cerevisiae wt1 strain (SPY 50644) growth inhibition, stronger effect = higher value
How it was run: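 Yeast wt1 strain exposed to compounds; growth inhibition measured relative to vehicle-treated controls.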

[3] = NCI Yeast Anticancer Drug Screen. Data for the rad50EPP+ strain (AID 151);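 note: 0% = growth of vehicle-treated control cultures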; settings: S. cerevisiae rad50 mutant strain, stronger effect = higher value
How it was run: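 Exposing the rad50EPP+ strain to each compound, growth was compared with vehicle-only cultures to give inhibition.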

[4] = NCI Yeast Anticancer Drug Screen. Data for the mgt1 strain (AID 153); settings: S. cerevisiae mgt1 mutant growth inhibition, stronger effect = higher value
How it was run: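 Genetically defined yeast (mgt1) treated with compound; inhibition of growth expressed against vehicle-treated controls.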

[5] = NCI Yeast Anticancer Drug Screen. Data for the rad50 strain (AID 155);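 note: 0% = growth of vehicle-only cultures of the same strain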; settings: S. cerevisiae rad50 strain growth inhibition, stronger effect = higher value
How it was run: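 Yeast carrying a defined DNA repair defect were exposed to test compounds, and growth was compared with vehicle-treated controls to give percent inhibition.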

[6] = NCI Yeast Anticancer Drug Screen. Data for the mec2-1 strain (AID 157); settings: S. cerevisiae mec2-1 strain, stronger effect = higher value
How it was run: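 Readout is yeast growth inhibition, normalised to vehicle-treated controls, in the mec2-1 strain exposed to compound.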

[7] = NCI Yeast Anticancer Drug Screen. Data for the rad14 strain (AID 159);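 note: 0% = growth of vehicle-treated control cultures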; settings: S. cerevisiae rad14 strain growth inhibition, stronger effect = higher value
How it was run: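 Yeast cells carrying a defined DNA-repair defect were exposed to compounds, and growth inhibition was calculated relative to vehicle-treated control cultures.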

[8] = NCI Yeast Anticancer Drug Screen. Data for the sgs1 mgt1 strain (AID 161);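 note: 0% = growth of cultures given vehicle only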; settings: S. cerevisiae sgs1 mgt1 strain, stronger effect = higher value
How it was run: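 Percent growth inhibition was derived by comparing compound-exposed mutant yeast with vehicle-exposed cultures. The strain carries alterations in DNA damage repair.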

[9] = NCI Yeast Anticancer Drug Screen. Data for the CLN2oe strain (AID 163);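 note: 0% = growth of vehicle-only control cultures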; settings: S. cerevisiae CLN2oe strain, stronger effect = higher value
How it was run: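 Values reflect how much compound exposure reduced yeast growth, referenced to vehicle-exposed cells. Assay organism is a strain with a defined genetic change affecting cell-cycle control.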

[10] = NCI Yeast Anticancer Drug Screen. Data for the cln2 rad14 strain (AID 165);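 note: 0% = growth equal to vehicle treated cultures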; settings: S. cerevisiae cln2 rad14 strain, stronger effect = higher value
How it was run: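 Relative to vehicle controls, growth inhibition of compound-treated cln2 rad14 yeast was recorded.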

[11] = NCI Yeast Anticancer Drug Screen. Data for the bub3 strain (AID 167); settings: S. cerevisiae bub3 mutant strain, stronger effect = higher value
How it was run: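 Compounds were applied to a genetically altered yeast strain carrying a cell-cycle control defect. Growth inhibition was scored against vehicle-treated controls.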

[12] = NCI Yeast Anticancer Drug Screen. Data for the wt2 strain (AID 169);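 note: 0% = growth of vehicle-treated yeast cultures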; settings: S. cerevisiae wt2 strain growth inhibition, stronger effect = higher value
How it was run: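 Values express reduction in yeast growth under compound treatment, referenced to vehicle-treated cells.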

[13] = NCI Yeast Anticancer Drug Screen. Data for the mlh1 strain (AID 171);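 note: 0% = growth of vehicle-treated control cultures of the same strain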; settings: S. cerevisiae mlh1 strain growth inhibition, stronger effect = higher value
How it was run: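 Steps: expose the defined-mutant yeast strain to compound; expose a parallel culture to vehicle; measure growth; express compound effect as inhibition relative to the vehicle culture.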

[14] = NCI Yeast Anticancer Drug Screen. Data for the sgs1 strain (AID 173);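 note: 0% = growth of vehicle-only control cultures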; settings: S. cerevisiae sgs1 mutant, stronger effect = higher value
How it was run: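 Treat defined-mutant yeast with compound; measure growth; calculate inhibition relative to vehicle-treated cells.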

[15] = NCI Yeast Anticancer Drug Screen. Data for the mlh1 rad18 strain (AID 175); settings: S. cerevisiae mlh1 rad18 strain growth inhibition, stronger effect = higher value
How it was run: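 Test agents were incubated with a yeast strain of defined genotype (DNA damage repair defect). Inhibition of growth was derived by comparison with vehicle-exposed cultures.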

[16] = at 5.0 µM (retest, dose inferred, filed as 0.5)
[17] = at 50.0 µM (retest, dose inferred, filed as 5.0)

Measured: growth inhibition

O=[N+]([O-])c1cc[n+]([O-])cc1
46.1% (inactive) and 83.2% (active): [5]; at 50.0 µM
26.8% (inactive) and 87.5% (active): [15]; at 50.0 µM
26.7% (inactive) and 86.5% (active): [8]; at 50.0 µM
inactive: [1]; at 1.2 µM -3% | [1]; at 3.7 µM 2% | [1]; at 11.0 µM 4% | [1]; at 33.0 µM 32% | [2]; at 1.2 µM -6% | [2]; at 3.7 µM -6% | [2]; at 11.0 µM -10% | [2]; at 33.0 µM -14% | [3]; at 1.2 µM 1% | [3]; at 3.7 µM 11% | [3]; at 11.0 µM 12% | [3]; at 33.0 µM 48% | [4]; at 1.2 µM -1% | [4]; at 3.7 µM -4% | [4]; at 11.0 µM -3% | [4]; at 33.0 µM -16% | [5]; at 1.2 µM -6% | [5]; at 3.7 µM -6% | [5]; [16] -158% and 4% | [5]; at 11.0 µM -1% | [5]; at 33.0 µM 58% | [5]; [17] 66% and 60% | [6]; at 1.2 µM 4% | [6]; at 3.7 µM -2% | [6]; [16] -52% and 2% | [6]; at 11.0 µM 0% | [6]; at 33.0 µM -2% | [6]; [17] -19% and 38% | [6]; at 50.0 µM 52% and 57.5% | [7]; at 1.2 µM -2% | [7]; at 3.7 µM 1% | [7]; at 11.0 µM -1% | [7]; at 33.0 µM 19% | [8]; [16] -62% and -8% | [8]; [17] 40% and 54% | [9]; at 1.2 µM -3% | [9]; at 3.7 µM -4% | [9]; at 11.0 µM -2% | [9]; at 33.0 µM 5% | [10]; [16] -61% and -3% | [10]; [17] -19% and 19% | [10]; at 50.0 µM 50.1% and 7.4% | [11]; at 1.2 µM -12% | [11]; at 3.7 µM -8% | [11]; [16] -68% and 5% | [11]; at 11.0 µM 2% | [11]; at 33.0 µM 22% | [11]; [17] 13% and 33% | [11]; at 50.0 µM 9.95% and 68% | [12]; at 1.2 µM -3% | [12]; at 3.7 µM -2% | [12]; at 11.0 µM -3% | [12]; at 33.0 µM -11% | [13]; at 1.2 µM 3% | [13]; at 3.7 µM -6% | [13]; at 11.0 µM -3% | [13]; at 33.0 µM -3% | [14]; at 1.2 µM -2% | [14]; at 3.7 µM -3% | [14]; at 11.0 µM -8% | [14]; at 33.0 µM 33% | [15]; [16] -136% and 0% | [15]; [17] 33% and 53%
active: [1]; at 100.0 µM 98% | [2]; at 100.0 µM 99% | [3]; at 100.0 µM 98% | [4]; at 100.0 µM 99% | [5]; at 100.0 µM 99% | [6]; at 100.0 µM 99% | [7]; at 100.0 µM 99% | [9]; at 100.0 µM 98% | [11]; at 100.0 µM 99% | [12]; at 100.0 µM 99% | [13]; at 100.0 µM 99% | [14]; at 100.0 µM 99%

Cc1cc(C)c(NC(=S)NC(=O)c2ccccc2)cc1C
active: [11]; [17] 79%
inactive: [1]; at 1.2 µM -33% | [1]; at 3.7 µM -58% | [1]; at 11.0 µM -54% | [1]; at 33.0 µM -41% | [1]; at 100.0 µM -44% | [2]; at 1.2 µM -46% | [2]; at 3.7 µM -29% | [2]; at 11.0 µM -39% | [2]; at 33.0 µM -17% | [2]; at 100.0 µM -14% | [3]; at 1.2 µM -44% | [3]; at 3.7 µM -41% | [3]; at 11.0 µM -25% | [3]; at 33.0 µM -18% | [3]; at 100.0 µM -5% | [4]; at 1.2 µM -57% | [4]; at 3.7 µM -54% | [4]; at 11.0 µM -25% | [4]; at 33.0 µM 26% | [4]; at 100.0 µM 37% | [5]; at 1.2 µM -50% | [5]; at 3.7 µM -52% | [5]; [16] -13% | [5]; at 11.0 µM -52% | [5]; at 33.0 µM -39% | [5]; [17] -4% | [5]; at 50.0 µM 18.4% | [5]; at 100.0 µM -21% | [6]; at 1.2 µM -41% | [6]; at 3.7 µM -61% | [6]; [16] -16% | [6]; at 11.0 µM -49% | [6]; at 33.0 µM -46% | [6]; [17] 4% | [6]; at 50.0 µM -0.25% | [6]; at 100.0 µM -11% | [7]; at 1.2 µM -40% | [7]; at 3.7 µM -48% | [7]; at 11.0 µM -40% | [7]; at 33.0 µM -16% | [7]; at 100.0 µM -9% | [8]; [16] -7% | [8]; [17] 41% | [8]; at 50.0 µM 25.3% | [9]; at 1.2 µM -63% | [9]; at 3.7 µM -78% | [9]; at 11.0 µM -58% | [9]; at 33.0 µM -64% | [9]; at 100.0 µM -57% | [10]; [16] -4% | [10]; [17] 15% | [10]; at 50.0 µM 2.25% | [11]; at 1.2 µM -21% | [11]; at 3.7 µM -17% | [11]; [16] 8% | [11]; at 11.0 µM 38% | [11]; at 33.0 µM 65% | [11]; at 50.0 µM 49.6% | [11]; at 100.0 µM 62%

From PubChem BioAssay (NCI)
